outcome, max response and Potency data for 18 molecules are collected here from PubChem BioAssay (NCATS).

Holding throughout (assay): Cytotoxic Profiling of Annotated Libraries Using Quantitative High-Throughput Screening (AID 1296008); also: nearly all actives have a fitted effect of over 60% in size
Details in all cases: Five cell lines viability, CellTiter-Glo ATP luminescence, 48-72 h; max response: stronger effect = lower value
(In general: ATP-based viability assays read luminescence as a measure of living cells.)

The subject of one assay is CRL-7250. The essentials:
(§1)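 Cytotoxicity was measured as CellTiter-Glo ATP luminescence, read after 10 min at room temperature. Compound treatment of the cells lasted 48 or 72 hr at 37 degrees Celsius in a qHTS format.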

The next assay has as its system HEK293. Put shortly:
as §1

Another assay deals with HaCat. The essentials:
as §1

The subject of the next assay is KB-3-1. Put shortly:
as §1

The test system of the next assay is NIH3T3. The essentials:
as §1

Inconclusive results are not listed. Calls of active or inactive are those of the source. Calls follow the shape of the dose curve; as a rule, active = well fitted inhibition curve with a large enough effect; inconclusive = small, poorly fitted or top-dose-only effect; inactive = flat fitted curve, though single readings scatter.
% is scaled to controls: 0 for no effect and ±100 for the full control effect; potency is read from the fitted curve at half-maximal effect.

Consider `C/C=C/C=C/C1=C2C(=O)C3(C)C4C(C(=O)CC(O)/C=C/C)=C(O1)C1(C)C2C2(C)OC1(O)C4(C)OC23O` (stereo not given), for which the call in the assay with CRL-7250, in the assay on HaCat and in the assay with NIH3T3 was inactive. The max response in the assay with HEK293 was -2.55% (inactive); with KB-3-1 it was 3.96% (inactive).

In the case of `C=C1C(O)CC2C(C(=O)O)=COC(O[C@@H]3O[C@H](COC(=O)c4ccc(O)cc4)[C@@H](O)[C@H](O)[C@H]3O)C12` (stereo not given in full), the result with CRL-7250, with KB-3-1 and in the assay with NIH3T3 was inactive. In addition, the max response in the assay with HEK293 was -1.77% (inactive); in the assay with HaCat, 2.09% (inactive).

Turning to `CC(=O)O[C@@H]1[C@H](O[C@@H]2OC[C@](O)(CO)[C@H]2O)[C@@H](O[C@@H]2O[C@@H](C)[C@H](O)[C@@H](O[C@@H]3O[C@H](CO)[C@@H](O)[C@H](O)[C@H]3O)[C@H]2O)[C@H](OC(=O)[C@]23CCC(C)(C)C[C@H]2C2=CCC4[C@@]5(C)C[C@H](O)[C@H](O[C@@H]6O[C@H](C(=O)O)[C@@H](O)[C@H](O)[C@H]6O)[C@@](C)(C(=O)O)C5CC[C@@]4(C)[C@]2(C)CC3)O[C@@H]1C` (stereo not given in full), the max response in the assay on CRL-7250 was -6.6% (inactive); with HEK293, -7.53% (inactive); in the assay on KB-3-1 it was 3.25% (inactive). The call in the assay on HaCat and with NIH3T3 was inactive.

On to `COc1cc2c(cc1OC)N1C(=O)C[C@@]34C=CC[N@+]5([O-])CC[C@H]2[C@H](CC3)[C@@]145`, for which the max response was -5.36% (inactive) in the assay on CRL-7250, -9.63% (inactive) with HEK293, -4.24% (inactive) with HaCat and 1.95% (inactive) with KB-3-1. Also, in the assay with NIH3T3, the molecule was called inactive.

For `O=C(NCC(=O)N1CCCC1)Nc1ccc2ccccc2c1`, the max response in the assay with CRL-7250 is 3.04% (inactive); in the assay with HEK293 it was 2.51% (inactive); in the assay on NIH3T3, -1.06% (inactive). Also, the call with HaCat and in the assay on KB-3-1 was inactive.

In the case of `Nc1c(-c2ccccc2)nc(Cl)c2c(O)n[nH]c(=O)c12`, the result with CRL-7250, with HaCat and in the assay on NIH3T3 was inactive. The figures for the max response with HEK293 and in the assay with KB-3-1 were -7.38% (inactive) and 9.61% (inactive), respectively.

`COc1ccc(CCC(=O)c2c(O)cc(O[C@@H]3O[C@H](CO)[C@@H](O)[C@H](O)[C@H]3O[C@@H]3O[C@@H](C)[C@H](O)[C@@H](O)[C@H]3O)cc2O)cc1O`: the max response with CRL-7250 was -2.32% (inactive); in the assay on HEK293, 0.838% (inactive); in the assay with HaCat, 4.19% (inactive). Further, the molecule was called inactive in the assay with KB-3-1 and in the assay on NIH3T3.

Turning to `CC1(C)CC[C@]2(C(=O)O)CC[C@]3(C)C(=CCC4[C@@]5(C)C[C@@H](O)[C@H](O)[C@](C)(CO)C5CC[C@]43C)[C@@H]2[C@@H]1O` (stereo not given in full), the result with CRL-7250 and in the assay with NIH3T3 was inactive. Also, in the assay on HEK293, the Potency was 7.96 µM (active). The max response was 1.54% (inactive) in the assay with HaCat and -5.13% (inactive) in the assay on KB-3-1.

`COC(=O)C(CC1CCCC1)c1ccc(S(C)(=O)=O)cc1` (stereo not given): the molecule was called inactive in the assay with CRL-7250, in the assay on HaCat and in the assay with KB-3-1. In addition, the figures for the max response in the assay with HEK293 and with NIH3T3 were 0.176% (inactive) and 2.5% (inactive), respectively.

Consider `C=C(COC(=O)CC(C)C)C1Cc2cc(C(C)=O)ccc2O1` (stereo not given), for which the result in the assay on CRL-7250, with HaCat and in the assay with NIH3T3 was inactive. Besides, the max response with HEK293 is -2.29% (inactive); with KB-3-1, 4.45% (inactive).

`C=CC1(C)CC2CCC3C(C)(C(=O)O)CCCC3(C)C2=CC1=O` (stereo not given): the result in the assay on CRL-7250, in the assay with HaCat and in the assay with KB-3-1 was inactive. Moreover, the max response with HEK293 was -0.432% (inactive); with NIH3T3, -4.63% (inactive).

With `Cn1cc(Nc2cnccc2C(=O)O)c2cccnc21`, the max response was 1.11% (inactive) in the assay on CRL-7250, -5.52% (inactive) in the assay on HEK293 and 4.86% (inactive) in the assay on HaCat. For the same molecule, the molecule was called inactive in the assay with KB-3-1 and in the assay on NIH3T3.

In the case of `CC1(C)[C@H]2C[C@H](C/C=C\CCCC(=O)O)[C@@H](NC(=O)c3csc4ccc(O)cc34)[C@@H]1C2`, the figures for the max response with CRL-7250 and with HEK293 were -1.76% (inactive) and 4.16% (inactive), respectively. Also, the result with HaCat, with KB-3-1 and in the assay with NIH3T3 was inactive.

Regarding `CC(NC(=O)c1ccccc1N)C(=O)O` (stereo not given), the max response in the assay with CRL-7250 is 2.02% (inactive); in the assay with HEK293, 4.67% (inactive); in the assay with KB-3-1, 9.06% (inactive); with NIH3T3 it was 0.106% (inactive). For the same molecule, in the assay with HaCat, the outcome was inactive.

Consider `CC1CC2(O)OC(=O)C3=C2C(CCC3)[C@@]12C[C@@H](c1ccoc1)OC2=O` (stereo not given in full), for which the max response in the assay on CRL-7250 was 0.272% (inactive); in the assay with HEK293 it was -0.207% (inactive); in the assay on NIH3T3 it was 0.0082% (inactive). In addition, the call with HaCat and with KB-3-1 was inactive.

For `O=C(N[C@@H]1CC[C@@H](c2cccc(F)c2F)CN(CC(F)(F)F)C1=O)N1CCC(n2c(=O)[nH]c3ncccc32)CC1`, the values for the max response with CRL-7250 and in the assay with NIH3T3 were -4.99% (inactive) and -12.6% (inactive), respectively. Further, the Potency with HEK293 was 16.4 µM (active). Moreover, the result with HaCat and in the assay with KB-3-1 was inactive.

For `CC(=O)NC1CC(=O)C23C(=O)NC(Cc4c[nH]c5ccccc45)C2C(C)=C(C)C(O)C3/C=C/CC(C)/C=C(/C)C(O)C1O` (stereo not given), the max response is -0.702% (inactive) with CRL-7250, 4.13% (inactive) in the assay with HEK293 and 0.623% (inactive) with KB-3-1. Besides, the molecule was classed as inactive with HaCat and with NIH3T3.

As to `C=C1C2CCC3C(CCC4[C@@]3(C)CCC[C@@]4(C)C(=O)O)(C2)[C@@H]1OC(=O)/C(C)=C\C` (stereo not given in full), the max response in the assay on CRL-7250 was -44.5% (inactive); in the assay on HEK293, -104% (inactive); in the assay with HaCat, -0.634% (inactive); in the assay with KB-3-1 it was 2.48% (inactive). Further, the result with NIH3T3 was inactive.
